Screening results: PubChem BioAssay, National Center for Advancing Translational Sciences (NCATS)
Nrf2 block – Nrf2 pathway inhibition | A549 ARE-Fluc reporter, luciferase luminescence, 18-24 h | Potency, µM (highest dose often 46 µM), inactives show at the highest dose activity change, negative = inhibition, actives largely listed as inhibitors | 360,000 tested, 2.1% active | AID 504444; also: potency is read from the fitted curve at half-maximal effect; nearly all actives have a fitted effect of over 60% in size
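Cells were seeded and rested 2 h, then exposed to compounds for 18-24 h. CellTiter-Fluor was read first as a viability measure. BugLite was added 15 min before the final luminescent read of ARE-luciferase activity in A549 cells.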
Giardia killer – Giardia lamblia killing; Giardia lamblia trophozoite viability; activity change, % at 7.66 µM, hits read low; 340,000 tested, 0.15% active; AID 540267; in the data active = activity change below about -80%; inconclusive = between about -30% and that limit;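 also: parasites exposed to compound for two days anaerobically before the ATP read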
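ATP-content bioluminescence gauges trophozoite survival. Cells (100/well) receive compound and incubate anaerobically for 48 hrs at 37 deg C; detection reagent follows for 15-30 min at room temperature.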
PI4K2A block – inhibitors of human PI4K2A; Q9BTU6; purified PI4K2A, ADP-Glo luminescence, 1 h; active compounds read low; activity change, negative = inhibition, % at 76.9 µM; 420,000 tested, 0.13% active; AID 1346378; in the data active = activity change below about -50%; inconclusive = mostly about -30% to -49%;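 also: -100% = wells without enzyme as full effect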
Target sequence (Q9BTU6 whole entry, looked up): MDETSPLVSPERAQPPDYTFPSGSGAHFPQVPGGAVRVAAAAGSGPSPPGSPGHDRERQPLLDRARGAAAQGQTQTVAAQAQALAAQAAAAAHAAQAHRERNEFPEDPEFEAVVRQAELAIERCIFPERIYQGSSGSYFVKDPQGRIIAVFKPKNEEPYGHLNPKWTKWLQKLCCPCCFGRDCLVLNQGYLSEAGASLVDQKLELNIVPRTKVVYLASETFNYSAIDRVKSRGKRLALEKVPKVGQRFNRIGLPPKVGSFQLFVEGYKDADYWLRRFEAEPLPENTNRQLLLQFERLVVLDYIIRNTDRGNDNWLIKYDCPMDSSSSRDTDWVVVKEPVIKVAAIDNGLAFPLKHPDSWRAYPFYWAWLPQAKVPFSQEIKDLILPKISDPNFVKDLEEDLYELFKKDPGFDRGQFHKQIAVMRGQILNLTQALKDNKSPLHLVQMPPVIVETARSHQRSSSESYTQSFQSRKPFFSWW
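ADP-Glo luminescence measured ADP generated by PI4K2A enzyme (4 ug/mL before mixing) with 1.2 mM PI substrate (pre-mix) and 300 microM ATP (pre-mix). Tris pH7.5 buffer with MgCl2, Triton X-100; 1 h reaction at ambient temperature.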
A549 tox – kills or reduces viability of A549 cells in Nrf2 counter-screen | A549 ARE-Fluc cells, CellTiter-Fluor viability, 18-24 h | 390,000 tested, 0.16% active | Potency, µM (titrated, usually from 46 µM), for inactives: at the highest dose activity change, negative = cytotoxicity, most hits filed as inhibitors; also: potency is read from the fitted curve at half-maximal effect
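Cytotoxicity counterscreen: CellTiter-Fluor fluorescence was measured in A549 ARE_Fluc cells after 18-24 h of compound exposure in a concentration series. The subsequent BugLite luminescent read reports ARE-luciferase activity.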
KB-3-1 tox – kills parental KB-3-1 adenocarcinoma cells | KB-3-1 viability, CellTiter-Glo ATP luminescence, 72 h | Potency, µM (series often up to 46.1 µM), usual class: cytotoxic | 400,000 tested, 1.4% active; also: potency is read from the fitted curve at half-maximal effect; nearly all actives have a fitted effect of over 60% in size
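72 h, 37 °C compound treatment of KB-3-1 parental cells; CellTiter-Glo added, 10 min, luminescence read. Data corrected against DMSO-only plates and normalized before curve fitting.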
KB-V1 MDR tox – KB-V1 MDR subline cytotoxicity. KB-V1 MDR cells viability, CellTiter-Glo, 72 h. Potency, µM (top dose mostly 46.1 µM), usual class: cytotoxic. 400,000 tested, 3.4% active; also: potency is read from the fitted curve at half-maximal effect; nearly all actives have a fitted effect of over 60% in size
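KB-V1 MDR subline cells in DMEM (phenol-red free, 10% FBS) exposed to compounds in qHTS concentration series for 72 h at 37 degrees C. Viability read by CellTiter-Glo luminescence; concentration-effect curves fitted after normalization and correction.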
* = called active by the depositor; i = inactive; ? = inconclusive; . = not tested or not shown; ! = not confirmed by another sample; [ ] = remark or other dose. Rows were chosen to be rich in hits. Some 5.7% of all compounds tested hit in one or more screens of this group. Unless noted, calls follow the shape of the dose curve; as a rule, active = well fitted curve in the direction sought with a large enough effect; inconclusive = small, poorly fitted or top-dose-only effect, or another doubt; inactive = no such curve, though single readings can be large; an effect the other way counts as inactive or inconclusive. Unless noted, % is scaled to controls: 0 for no effect and ±100 for the full control effect.

SMILES	Nrf2 block	Giardia killer	PI4K2A block	A549 tox	KB-3-1 tox	KB-V1 MDR tox
COc1ccc(-n2nc(C(=O)O)nc2-c2ccccc2)cc1	16%	10	0	1%	i	i
CCC(C)(C)n1nnnc1CN1CCC(NC(=O)c2ccc(Br)cc2)CC1	.	-8	1	-1%	i	i
CCOC(=O)CC1(C)NC(=O)c2c(C)sc(C(=O)OCC)c2N1 (configuration not stated)	13%	4	-1	-1%	i	16µM*
CC(C)C[C@@H]1COc2cc(Br)ccc2S(=O)(=O)N1Cc1cn(CCC2OCCCO2)nn1	.	.	-1	.	.	.
CC1(C(=O)Nc2ccc3c(c2)OCO3)CCN1C(=O)Cc1ccc(-c2ccccc2)cc1 (configuration not stated)	.	.	-4	.	12µM*	3.3µM*
CC(c1c[nH]c2ccccc12)c1cn(C)c2ccccc12 (configuration not stated)	.	.	1	.	.	.
O=C(COc1ccccc1F)N1CCN(S(=O)(=O)/C=C/c2ccccc2)CC1	6%	46	-1	-3%	i	15µM*
CCn1c(C(=O)N2CCCC(C(=O)NCCCOC)C2)cc2sccc21 (configuration not stated)	-7%	.	1	1%	i	i
CS(=O)(=O)N(CC(=O)N1CCCCCC1)c1ccc(Br)cc1	-6%	10	-3	14%	i	15µM*
O=C(O)COc1ccccc1C=NNC(=O)Cc1cc(=O)[nH][nH]1	.	.	-14	.	.	.
Cc1ccc(S(=O)(=O)NCCC(=O)Nc2nnc(C)s2)cc1	-31%	-5	1	-2%	i	i
O=S(=O)(NCc1cn2ccsc2n1)c1cccs1	?	-7	0	-1%	i	i
COC(=O)[C@H](C(C)C)N1Cc2nnn(CC3CCCCC3)c2-c2cc(F)ccc2S1(=O)=O	.	.	1	.	.	.
Cc1ccc(CCNC(=O)CCN2N=C(c3ccc(C)cc3)CCC2=O)cc1	.	.	2	5%	.	.
Cc1ccc(NC(=O)c2ccncc2)cc1S(=O)(=O)N(C)C	3%	7	-6	-3%	i	i
N[C@H](C(=O)O)[C@@H](O)c1ccc(O)c(O)c1	.	.	-12	.	.	.
CN(C)S(=O)(=O)Oc1cccc(C(=O)Nc2ccccc2Cl)c1	6%	-7	3	3%	i	i
O=C(CC(SCCO)c1ccc([N+](=O)[O-])cc1)c1ccco1 (configuration not stated)	?	-25	9	-5%	21µM*	i
CCOC(=O)C1CCN(C(=O)c2oc3ccc(S(=O)(=O)N4CC(C)CC(C)C4)cc3c2C)CC1 (configuration not stated)	18µM*	0	0	?	?	?
CCCCCOc1ccc(Br)cc1CSC(=N)N	?	5	-1	-6%	12µM*	9.2µM*
Cc1ccc(S(=O)(=O)NCc2ccccc2)cc1C(=O)N(C)Cc1ccc(F)cc1	23µM*	-9	0	-12%	i	i
CC(=O)Nc1ccc(-c2ccnc3c2CC(C(=O)NCc2ccco2)O3)cc1 (configuration not stated)	.	.	-1	.	0.52µM*	i
CC(C)CN=c1cc(-c2ccccc2)oc2ccc(Cl)cc12	-24%	-8	4	-4%	?	?
COc1ccc(S(=O)(=O)n2nc(OCc3cccs3)cc2N)cc1	?	10	-1	0%	i	21µM*
COC(=O)c1ccccc1NC(=O)Cn1c(-c2nonc2N)nc2ccccc21	.	-21	2	-8%	0.63µM*	?
SMILES	Nrf2 block	Giardia killer	PI4K2A block	A549 tox	KB-3-1 tox	KB-V1 MDR tox
COc1ccc(C(OC(=O)c2c(C)noc2C)C(=O)NC2CCCC2)cc1 (configuration not stated)	-5%	5	-3	-1%	i	5.2µM*
CCCOc1ccc(-c2nnn(CC(=O)Nc3cccc(C(=O)OC)c3)n2)cc1	?	6	-5	-1%	i	13µM*
CC1=CC(C)(C)N(C(=O)c2ccccc2)c2ccc(C)cc21	-4%	6	5	?	i	i
CC(=O)Cc1nsc(NC(=O)c2ccc(-c3cccc(C(F)(F)F)c3)o2)n1	-14%	-3	-1	-11%	?	5.8µM*
S=c1[nH]nc(-c2cc(-c3ccccc3)n[nH]2)n1N=Cc1c[nH]c2ccccc12	.	.	-3	.	.	.
Cc1ccc(NC(=O)[C@@H]2CC(=O)O[C@@H]2c2ccccc2)c(C)c1	.	.	1	.	.	.
CC(=O)Nc1cccc(-c2csc(Nc3cc(C)ccn3)n2)c1	?	10	-3	-9%	i	23µM*
O=S(=O)(c1ccc(Cl)c(Cl)c1)c1snnc1-c1ccccc1	-4%	3	25	?	5.2µM*	?
CCc1cccc(C)c1NC(=O)c1cnn(-c2ccc(OC)cc2)c1C1CCN(C(=O)OC(C)(C)C)CC1	23µM*	.	2	-15%	?	i
O=C(Nc1ccc(F)c(F)c1)C1CCCN1S(=O)(=O)c1cccc2nsnc12 (configuration not stated)	-7%	.	-6	-9%	i	i
COC(=O)[C@@]1(Cc2ccc(OC)cc2)[C@H]2c3cc(C(=O)N4CCCC4)n(CCc4ccc(OC)c(Br)c4)c3C[C@H]2CN1C(=O)c1ccccc1	.	.	-3	.	?	18µM*
CCCCNC(=O)C[C@H]1C[C@@]2(C(=O)OC)C(=C[C@H](COCc3ccccc3)O[C@@H]2C)N(Cc2ccco2)C1=O	.	.	1	.	.	.
CC(C)(C)c1ccc(S(=O)(=O)N2CCN(c3nc(-c4ccccc4)nc4ccccc34)CC2)cc1	17%	8	.	19%	i	i
Cc1nc(-c2ccccc2)sc1-c1nc(-c2cccnc2)ncc1S(=O)(=O)c1ccccc1	23µM*	1	0	?	?	?
COc1cccc(CNCCc2c[nH]c3ccccc23)c1OCc1ccc(F)cc1	-19%	3	4	-4%	?	16µM*
Cc1c(Cc2ccccc2)sc(NC(=O)/C=C/c2cccc3ccccc23)c1C(N)=O	10%	-7	0	-6%	9.2µM*	?
CC12CC(O)C3C(CCC4=CC(=O)CCC43C)C1CCC2=CCO (configuration not stated)	-13%	0	-3	1%	?	18µM*
O=C(CN1C(=O)c2ccccc2S1(=O)=O)Nc1cc(S(=O)(=O)N2CCOCC2)ccc1N1CCOCC1	4%	-4	.	2%	?	i
